We go through 14 compounds from PubChem BioAssay (EPA / NIEHS).

Several values for one entry are separate records, joined by “and”; a condition that tells them apart may be missing. Identical values can stand only once. Records with an inconclusive call do not appear. Where a structure was tested more than once in an assay, its records may differ in their call. Activity calls are given as the source filed them. The calls were made as follows, unless noted: active = hit-call score of the fitted dose curve at least 0.9, where 1 is the maximum; inactive = score below 0.9.

Experiment [1] can be described thus: CCTE_Simmons_MITO_basal_resp_rate: CCTE's HepG2 Seahorse XF Respirometric Screening Assay at Basal Respiratory State, Simmons Lab (AID 2284001). The note with it: actives raise or lower the signal. In a few lines: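 HepG2 cells were given test chemicals at 7 concentrations, 125 nM to 100 uM final, and oxygen consumption rate was read every 6 min (3 min mix, 3 min measure) over 72 min. Basal-phase OCR was fitted bidirectionally against DMSO.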

A short description of experiment [2]: CCTE_Simmons_MITO_inhib_resp_rate: CCTE's HepG2 Seahorse XF Respirometric Screening Assay at Inhibited Respiratory State [full ETC block], Simmons Lab (AID 2284006). The note with it: actives raise or lower the signal. Summed up: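 HepG2 oxygen consumption was measured by Seahorse XF after compound, FCCP, then rotenone/antimycin A injections. Seven concentrations from 125 nM to 100 uM (final) were tested, with 6-min kinetic reads over 72 minutes. Inhibited-state OCR was fitted bidirectionally against DMSO.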

Experiment [3] can be described thus: CCTE_Harrill_HTTr_Viability_MCF7: CCTE's 6-hour Cell Viability Assessment for the High-Throughput Transcriptomics (HTTr) Platform, in MCF-7 cells cultured in DMEM + 10% fetal bovine serum, Harrill Lab (AID 2284010). Summed up: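 MCF-7 cells in DMEM + 10% FBS, 384-well, exposed 6 h to an eight-point dilution series. Membrane integrity scored by high-content imaging of propidium iodide exclusion; bidirectional fit versus DMSO.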

Experiment [4] can be described thus: CCTE_Harrill_HTTr_Apoptosis_MCF7: CCTE's 6-hour Apoptosis Assessment for the High-Throughput Transcriptomics (HTTr) Platform, in MCF-7 cells cultured in DMEM + 10% fetal bovine serum, Harrill Lab (AID 2284011). Summed up: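 MCF-7 cells in DMEM + 10% FBS exposed 6 h to chemicals over an eight-point dilution series. Caspase-3/7 activation imaged by high-content CellEvent Green staining; fitted bidirectionally versus DMSO.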

Experiment [5] can be described thus: CCTE_Shafer_MEA_acute_spike_number: CCTE's Neural Acute Assay for Total Number of Spikes, Shafer Lab (AID 2284008).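 As to AC50: curve fitted for decrease in spike count so AC50 reflects inhibitors.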 In a few lines:
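Rat primary cortical neurons on 48-well MEA plates, DIV 13 or 15, at 37 C. 40 min baseline then 40 min with compound (0.03-40 uM); spikes detected at 8x rms noise, expressed as percent change from baseline.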

The nature of experiment [6]: CCTE_Harrill_HTTr_CellCount_MCF7: CCTE's Cell Proliferation Assessment for the High-Throughput Transcriptomics (HTTr) Platform, Harrill Lab (AID 2284012; active = hit-call score of the fitted dose curve at least 0.9, where 1 is the maximum;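 also: cells exposed to compound for six hours; intended direction is loss of nuclei count meaning fewer cells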). In a few lines: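 MCF7 cells exposed 6 hours to an eight-point dilution series; Hoechst-stained nuclei counted by high-content imaging. Bidirectional curve fitting against DMSO baseline.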
A short description of experiment [7]: CCTE_Shafer_MEA_acute_burst_number: CCTE's Neural Acute Assay for Single-Electrode Bursts, Shafer Lab (AID 2284013). Summed up: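 Rat cortical cultures, DIV 13/15; 40 min baseline, then 40 min with compound 0.03-40 uM, 37 C. Spikes: 300-5000 Hz band-pass, threshold 8x rms noise. Readout = % change in single-electrode bursts vs baseline, loss-of-signal fit.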

Experiment [8] is described as follows: CCTE_Shafer_MEA_acute_burst_duration_mean: CCTE's Neural Acute Assay for Mean Burst Duration, Shafer Lab (AID 2284014).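 Also: hits are decreases in mean burst duration relative to DMSO controls.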 Summed up:
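Primary rat cortical neurons on 16-electrode MEA wells, treated on DIV 13 or 15 with compound (0.03-40 uM; ≥3 wells each). 40-min baseline and 40-min exposure recordings at 37 C; percent change in mean burst duration per well versus DMSO.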

Experiment [9] is described as follows: CCTE_Shafer_MEA_acute_per_burst_spike_number_mean: CCTE's Neural Acute Assay for Average Number of Spikes Per Burst, Shafer Lab (AID 2284015).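 Also: hits are decreases in mean spikes per burst versus baseline.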 Summed up:
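Rat primary cortical neurons on 48-well MEAs (DIV 13 or 15) were treated with 0.03-40 uM compound at 37 C. Mean spikes per burst over 40 min were recorded before and after exposure and expressed as percent change from baseline, relative to DMSO.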

Experiment [10] can be described thus: CCTE_Shafer_MEA_acute_interburst_interval_mean: CCTE's Neural Acute Assay for Mean Interburst Interval, Shafer Lab (AID 2284016).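 Also: percent change of mean interburst interval versus each well's own pre-dose baseline; curves fitted for decrease in interburst interval relative to DMSO.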 In a few lines:
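Rat primary cortical neurons on 48-well MEAs at DIV 13 or 15 were exposed acutely to 0.03-40 uM. Spikes detected at 8x rms noise, 37 C. Mean interburst interval from 40 min recordings expressed as percent change from 40 min pre-treatment baseline.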

A short description of experiment [11]: CCTE_Shafer_MEA_acute_burst_percentage_std: CCTE's Neural Acute Assay for Standard Deviation of Burst Percentage, Shafer Lab (AID 2284018).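 Also: fitted in the negative direction so actives lower burst percentage SD.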 Summed up:
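Primary rat cortical neurons on 16-electrode MEA wells were recorded 40 min at baseline (DIV 13 or 15), then 40 min after compound (0.03-40 uM), at 37 C. Well value is SD across electrodes of spikes-in-bursts/total spikes; endpoint is percent change, DMSO-referenced.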

A short description of experiment [12]: CCTE_Shafer_MEA_acute_per_network_burst_spike_number_mean: CCTE's Neural Acute Assay for Average Number of Spikes in a Network Burst, Shafer Lab (AID 2284019).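 As to AC50: curve fitted for loss of signal so actives reduce spikes per network burst.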 In a few lines: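 Primary rat cortical neurons on 16-electrode MEA wells, DIV 13 or 15, 37 C; 40-min baseline then 40-min recording with compound (0.03-40 uM). Spikes per network burst (total spikes/number of bursts) expressed as percent change from baseline, DMSO reference.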

A short description of experiment [13]: CCTE_Shafer_MEA_acute_per_network_burst_spike_number_std: CCTE's Neural Acute Assay for Standard Deviation of Number of Spikes in a Network Burst, Shafer Lab (AID 2284020).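 Also: fitted for decrease in spike-number SD versus DMSO so actives lower it.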 Summed up: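 Primary rat cortical neurons on 48-well MEAs (16 electrodes/well) recorded at DIV 13 or 15: 40-min baseline, then 40 min with compound (0.03-40 uM), 37 C. Value is percent change in SD of spikes per network burst, relative to DMSO.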

A short description of experiment [14]: CCTE_Shafer_MEA_acute_per_network_burst_electrodes_number_mean: CCTE's Neural Acute Assay for Mean Number of Electrodes in a Network Burst, Shafer Lab (AID 2284021).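 Also: curves fitted for decreases only so hits reduce electrodes per burst.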 In a few lines:
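Rat primary cortical neurons on 48-well MEAs, DIV 13 or 15, were treated at 0.03-40 uM. Spikes were detected at 8x rms noise and recorded at 37 C. The mean electrodes per network burst in a 40 min exposure recording was expressed as percent change from a 40 min baseline.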

Experiment [15] can be described thus: CCTE_Shafer_MEA_acute_network_burst_percentage: CCTE's Neural Acute Assay for Percentage of Network Bursts, Shafer Lab (AID 2284022).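 Also: curves fitted for loss so actives lower network burst percentage.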 Summed up:
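Rat primary cortical neuron networks on 48-well MEA plates, DIV 13 or 15, treated acutely with compound (0.03-40 uM, at least three wells). Percent of spikes within network bursts compared between 40-min recordings before and during exposure at 37 C, expressed as percent change.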

A short description of experiment [16]: CCTE_Shafer_MEA_acute_cross_correlation_HWHM: CCTE's Neural Acute Assay for Cross Correlation at Half Width at Half Maximum, Shafer Lab (AID 2284026).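 Also: hits are a decrease in cross-correlogram half width relative to DMSO.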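 As to outcome: spontaneous network firing of rat primary cortical neurons on multiwell microelectrode arrays.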 In a few lines: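 Rat primary cortical neurons on 48-well MEA plates; 40-min baseline and 40-min post-exposure recordings at 37 C on DIV 13 or 15, compounds 0.03-40 uM. Spikes detected at 8x rms noise; percent change in cross-correlogram HWHM per well vs baseline.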

Experiment [17] can be described thus: CCTE_Shafer_MEA_acute_synchrony_index: CCTE's Neural Acute Assay for Synchrony, Shafer Lab (AID 2284027).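 Also: network synchrony index of spontaneous spiking in primary rat cortical neurons on MEAs; fitted for loss of signal so actives lower synchrony relative to DMSO.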 In a few lines: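 Primary rat cortical neurons on 48-well MEAs, dosed at 0.03–40 uM on DIV 13 or 15. Spikes are recorded for 40 min at 37C before and after exposure, and synchrony index (0–1) is expressed as percent change from baseline per well.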
Experiment [18] is described as follows: CCTE_Simmons_MITO_viability: CellTiter-Glo Viability Assessment for CCTE's HepG2 Seahorse XF Respirometric Screening Assay [post-hoc], Simmons Lab (AID 2284007; active = hit-call score of the fitted dose curve at least 0.9, where 1 is the maximum). Summed up:
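HepG2 cells exposed 90 min to 7 concentrations from 125 nM to 100 uM final, then ATP measured by luciferase luminescence. Three biological replicates per concentration; DMSO vehicle; dichlone control at 10 nM–100 uM.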
In general terms: In ATP-based viability assays light output follows the ATP content of the culture.

The term AC50 denotes the concentration giving half of the maximal activity seen.

Regarding `CCNc1nc(NC(C)C)nc(SC)n1`, the outcome in experiment [1], in experiment [2], in experiment [3] and in experiment [4] was inactive.

Regarding `O=C(N[C@H]1CN2CCC1CC2)c1cc2ccoc2cn1`, the compound was called inactive in experiment [5], in experiment [3], in experiment [4], in experiment [6], in [7] and in experiment [8]. Besides, the call in experiment [9], in experiment [10], in experiment [11], in experiment [12], in [13] and in experiment [14] was inactive. For the same compound, the outcome in experiment [15], in experiment [16] and in experiment [17] was inactive.

Turning to `COc1ccc(O)c(C(C)(C)C)c1`, the AC50 was 44 µM (active) in experiment [1]; 3.04 µM (active) and 633 nM (active) in [5]; 4.04 µM (active) in [8]; 15 µM (active) and 185 nM (active) in [9]; 31.9 µM (active) in experiment [10]; 0.144 µM (active) in experiment [12]. For the same compound, the AC50 in experiment [13] is 0.0903 µM (active); in experiment [14], 0.449 µM (active); in experiment [15], 30.8 µM (active); in [16], 15 µM (active) and 2.79 µM (active) and 32.2 µM (active); in [17], 15 µM (active) and 3.93 µM (active) and 33 µM (active). Moreover, the call in [2], in experiment [18], in experiment [5], in experiment [3], in [4] and in experiment [7] was inactive. In addition, the result in [8], in experiment [9], in experiment [10], in [11], in experiment [12] and in [13] was inactive. The call in [14] and in experiment [15] was inactive.

As to `CCCN(CCC)N=O`, the compound was classed as inactive in experiment [5], in experiment [3], in [4], in experiment [6], in [7] and in [8]. Moreover, the outcome in [9], in [10], in experiment [11], in [12], in experiment [13] and in experiment [14] was inactive. Moreover, the outcome in [15], in experiment [16] and in experiment [17] was inactive.

Turning to `CCSC(=O)N(CC)C1CCCCC1`, the concentration at half-maximal activity (AC50) in experiment [1] is 50 µM (active); in [5], 20 µM (active); in experiment [9] it was 20 µM (active); in experiment [10] it was 31.7 µM (active); in [13], 8.39 µM (active); in experiment [16], 8.09 µM (active). Further, the AC50 in experiment [17] is 3.61 µM (active). The compound was called inactive in experiment [2], in [18], in experiment [3], in [4], in [6] and in experiment [7]. In addition, the call in experiment [8], in experiment [11], in experiment [12], in [14] and in experiment [15] was inactive.

As to `CCC(=O)O[C@H]1CC[C@H]2[C@@H]3CCC4=CC(=O)CC[C@]4(C)[C@H]3CC[C@]12C`, the compound was classed as inactive in experiment [2], in experiment [3] and in [4].

For `O=C(O)C(F)(F)C(F)(F)C(F)(F)C(F)(F)C(F)(F)C(F)(F)C(F)(F)C(F)(F)F`, the outcome in [1], in experiment [2], in experiment [18], in [3], in [4] and in experiment [6] was inactive.

As to `CCC(C)(c1ccc(O)cc1)c1ccc(O)cc1`, the AC50 in experiment [1] was 16.9 µM (active); in [15], 3.31 µM (active). Moreover, the outcome in experiment [2], in experiment [5], in [3], in [4], in experiment [6] and in [7] was inactive. In addition, the call in [8], in experiment [9], in experiment [10], in experiment [11], in [12] and in experiment [13] was inactive. For the same compound, the outcome in [14], in [16] and in experiment [17] was inactive.

As to `C[C@]12CCC(=O)C=C1CC[C@@H]1[C@@H]2CC[C@@]2(C)[C@H]1CC[C@]2(C)O`, the compound was called inactive in experiment [1], in [2], in experiment [3], in experiment [4] and in experiment [6].

Take `CCC(C)(CC)c1cc(NC(=O)c2c(OC)cccc2OC)on1`: the outcome in [5], in [3], in experiment [4], in [6], in experiment [7] and in experiment [8] was inactive. For the same compound, the result in experiment [9], in experiment [10], in [11], in experiment [12], in [13] and in experiment [14] was inactive. The outcome in experiment [15] and in [17] was inactive. Also, the AC50 in experiment [16] is 11.4 µM (active).

`CC(C)(O)C(=O)Nc1ccc([N+](=O)[O-])c(C(F)(F)F)c1`: the AC50 in experiment [1] is 40.9 µM (active). The compound was called inactive in [2], in experiment [18], in experiment [3] and in [4].

With `Oc1ccc(Cl)cc1Cl`, the outcome in experiment [3] and in experiment [4] was inactive.

`O=S(=O)(O)C(F)(F)C(F)(F)C(F)(F)C(F)(F)F`: the outcome in experiment [3], in experiment [4] and in experiment [6] was inactive.

Regarding `Cc1cccc([N+](=O)[O-])c1`, the result in experiment [3] and in [4] was inactive.
